Data from PubChem BioAssay AID1030 (National Center for Advancing Translational Sciences (NCATS), 2008).
The campaign covered roughly 220,000 compounds. About 16,000 (7.3%) were called active. Roughly 25% stayed inconclusive and do not appear here. Calls follow the shape of the dose curve; as a rule, active = well fitted inhibition curve with a large enough effect (not every such curve was filed as active); inconclusive = small, poorly fitted or top-dose-only effect, or another doubt; inactive = no such curve, though single readings can be large or run the other way. The list comes from a sample in which actives are over-represented; it also holds similar structures and randomly drawn compounds. Where a call stands in place of a potency, no number is given.

The compounds below were run against Aldehyde dehydrogenase 1A1 (Homo sapiens) (UniProt P00352) (assay: qHTS Assay for Inhibitors of Aldehyde Dehydrogenase 1 (ALDH1A1)). Conditions: Purified ALDH1A1, NADH fluorescence, propionaldehyde substrate; series mostly up to 75.3 µM.
Potency is read from the fitted curve at half-maximal effect.

Sequence of Aldehyde dehydrogenase 1A1 (Homo sapiens) (P00352 whole entry, looked up): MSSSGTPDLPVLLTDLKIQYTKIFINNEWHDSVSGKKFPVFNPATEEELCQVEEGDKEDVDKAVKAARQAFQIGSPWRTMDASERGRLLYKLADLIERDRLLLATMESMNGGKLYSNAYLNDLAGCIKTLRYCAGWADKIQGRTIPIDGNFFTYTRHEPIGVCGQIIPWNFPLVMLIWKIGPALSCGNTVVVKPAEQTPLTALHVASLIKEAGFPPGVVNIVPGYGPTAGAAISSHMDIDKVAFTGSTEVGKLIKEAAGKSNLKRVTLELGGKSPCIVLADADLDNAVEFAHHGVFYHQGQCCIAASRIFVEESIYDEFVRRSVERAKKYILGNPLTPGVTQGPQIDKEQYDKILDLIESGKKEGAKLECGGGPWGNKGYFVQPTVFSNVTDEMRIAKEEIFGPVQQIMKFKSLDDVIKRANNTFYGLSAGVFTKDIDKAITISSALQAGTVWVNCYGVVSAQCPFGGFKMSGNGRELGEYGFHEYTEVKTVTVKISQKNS

| Structure (SMILES) | Potency | activity, negative = inhibition |
| --- | --- | --- |
| COc1ccc(-c2c(C)cc3oc(=O)cc(-c4ccccc4)c3c2C)cc1C=O | 0.126 µM (active) |  |
| COc1ccccc1OCCNC(=O)c1cc([N+](=O)[O-])cc([N+](=O)[O-])c1 | inactive |  |
| CCC1CCCCN1S(=O)(=O)Cc1ccccc1Cl (stereo not drawn) | inactive |  |
| O=C(Nc1ccccc1N1CCOCC1)c1csc2c1CCCC2 | inactive |  |
| S=C(Nc1cccc(Cl)c1)Nc1ccc2cn[nH]c2c1 | 28.2 µM (active) |  |
| COC(=O)c1cc(Cl)c(NC(=O)c2ccco2)cc1OC | inactive |  |
| Cc1cc(Cl)ccc1NC(=S)NCCCN1CCCC1=O | inactive |  |
| Cc1ccccc1CN1C[C@@H]2C[C@@H](c3ccc4nsnc4c3)N3CCC[C@@]23C1=O | inactive |  |
| CCCCn1c(N)c(N(CC)C(=O)/C=C/c2ccco2)c(=O)[nH]c1=O | inactive |  |
| CCOC(=O)C1(C)NC(c2ccco2)C2C(=O)N(c3ccccc3)C(=O)C21 (stereo not drawn) | inactive |  |
| CCOC(=O)c1ccc[n+](CC(=O)Nc2ccccc2OC(F)F)c1 | inactive |  |
| COc1ccc(Br)cc1C(=O)NC(=S)Nc1cc(-c2nc3ccccc3[nH]2)ccc1C | 12.6 µM (active) |  |
| C[C@@H](C(=O)N1CCNCC1)n1cc(CCC(=O)O)nn1 | inactive |  |
| COC(C)C(C(=O)OCC1=CCN2CC[C@H](O)[C@@H]12)C(C)C (stereo partly drawn) | inactive |  |
| O=C(CSc1ncn[nH]1)Nc1nc(-c2cccc([N+](=O)[O-])c2)cs1 | 17.8 µM (active) |  |
| CCOC(=O)Cc1csc(NC(=O)CSc2nnc(-c3cccnc3)n2Cc2ccco2)n1 | inactive |  |
| COC(=O)C1=C(C(=O)OC)[C@@H]2N(C)c3ccccc3[C@@]23C[C@@H](C(=O)OC)N(C(=O)c2ccco2)C3=N1 |  | 11.6% [at 13.5 µM] (inactive) |
| Cc1ccc(NC(=S)N(Cc2ccco2)C(C)c2cccs2)cc1 (stereo not drawn) | inactive |  |
| Cc1ccc(C)c(NC(=O)CCC(=O)NNC(=O)c2cccs2)c1 | inactive |  |
| C/C(Nc1ccc2oc(=O)ccc2c1)=C1/C(=O)CC2[C@@H]1C2(C)C (stereo partly drawn) | 3.98 µM (active) |  |
| OC(COc1ccc(CN2CCSCC2)cc1)CN1CCCCC1 (stereo not drawn) | inactive |  |
| Cn1c(CC2Sc3ccccc3NC2=O)nnc1SCC(=O)c1ccc(Cl)cc1 (stereo not drawn) | 3.98 µM (active) |  |

| Structure (SMILES) | Potency | activity, negative = inhibition |
| --- | --- | --- |
| Oc1c(CN2CCN(c3ccc(F)cc3)CC2)cc(Cl)c2cccnc12 | inactive |  |
| CCOC(=O)N1CCN(C(=O)CSc2ccc(Cl)cc2)CC1 | inactive |  |
| O=C(NCCCN1CCN(Cc2ccccc2)CC1)C1CCN(S(=O)(=O)N2CCCC2)CC1 | inactive |  |
| CN1CCC(OC(=O)COc2ccc(Cl)cc2Cl)CC1 | inactive |  |
| O=C(Cn1cnc([N+](=O)[O-])n1)NCCc1ccccc1 | inactive |  |
| O=C(Nc1ccccc1N1CCN(c2ccccc2)CC1)c1cccc(F)c1 | inactive |  |
| COc1ccc(C(=O)Oc2cc(/C=N/NS(=O)(=O)c3ccc(C)cc3)ccc2OC)cc1 | inactive |  |
| COc1ccc(OCC(=O)Nc2nnc(-c3ccco3)s2)cc1 | 22.4 µM (active) |  |
| Cc1cc(C)cc(NC(=S)NCc2ccc(F)cc2)c1 | inactive |  |
| COc1ccc(S(=O)(=O)NC(CC(=O)NCc2ccccc2OC)c2ccco2)cc1 (stereo not drawn) | 10 µM (active) |  |
| CCC(C)(C)NC(=O)C(c1cccc(OC)c1OC)N(CC(C)C)C(=O)CCC(=O)Nc1cc(C)on1 (stereo not drawn) | inactive |  |
| CC(Oc1cccc(NC(=O)c2cccs2)c1)C(=O)c1ccccc1 (stereo not drawn) | inactive |  |
| CCn1c(-c2ccncc2)n[nH]c1=S | inactive |  |
| Cc1nc(Cl)c2oc3ccccc3c2n1 | inactive |  |
| O=S(=O)(NCCc1ccc(F)cc1)c1cccc2cccnc12 | inactive |  |
| COC(=O)c1c(C(=O)OC)c(-c2cccc(C)c2)n2c1CS(=O)C2 (stereo not drawn) | inactive |  |
| O=C(Nn1cnc2ccccc2c1=O)c1ccc([N+](=O)[O-])cc1Cl | inactive |  |
| CC(C)(C)c1ccc(C(=O)CSc2ncn[nH]2)cc1 | 20 µM (active) |  |
| Cc1ccc(-c2noc(CSc3nnnn3-c3ccccc3)n2)cc1 | 7.08 µM (active) |  |
| O=C(CSc1ncccn1)NCCc1ccccc1 | inactive |  |
| CC(C)C(=O)Nc1oc(-c2ccccc2)cc1C#N | inactive |  |
| O=S(=O)(Nc1ccccn1)c1cccc(S(=O)(=O)c2ccc(Cl)cc2)c1 | inactive |  |

| Structure (SMILES) | Potency | activity, negative = inhibition |
| --- | --- | --- |
| N=c1c2c3c(sc2nc2n1CCCCC2)CCCC3 | inactive |  |
| COC(=O)c1ccc(-n2cnc3ccccc32)nc1 | inactive |  |
| COc1cc(CNc2ncn[nH]2)ccc1OCc1ccccc1C | inactive |  |
| COC(=O)c1c(NC(=O)c2cccs2)sc2c1CCCC2 | inactive |  |
| C/C(=N/Nc1ccc(Cl)cc1)c1cnnc(-c2ccccc2)n1 | inactive |  |
| O=C(Nc1nc(-c2ccncc2)cs1)C1COc2ccccc2O1 (stereo not drawn) | 3.55 µM (active) |  |
| O=C(/C=C/c1ccc(Cl)cc1Cl)NCc1ccco1 | inactive |  |
| c1ccc2sc(NN=C3CCCC3)nc2c1 | inactive |  |
| CCOc1ccc2nc(NC(=O)CSc3nc4c(c(=O)n(C)c(=O)n4C)n3CC)sc2c1 | inactive |  |
| O=[N+]([O-])c1cc(Br)c(O)c(/C=N/Nc2nc3ccccc3s2)c1 | inactive |  |
| Cc1ccc(N=Nc2c(C)[nH]n(-c3ccccc3)c2=O)cc1 | inactive |  |
| Cc1cc(O)c(NC(=O)c2ccc(C)c([N+](=O)[O-])c2)cc1C | inactive |  |
| COc1ccc2cc(-c3[nH]ncc3CNCCn3nc(C)cc3C)ccc2c1 | inactive |  |
| Cc1ccc(NC(=O)CN2CCC(C(N)=O)CC2)cc1[N+](=O)[O-] | inactive |  |
| Cc1cc(CNCc2c(C(=O)N(C)Cc3ccccc3)nc3ccccn23)nn1C | inactive |  |
| OCCC1CN(Cc2cccc(OC3CCCC3)c2)CCN1Cc1ccsc1 (stereo not drawn) | inactive |  |
| O=C(O)c1ccc(NS(=O)(=O)c2ccc3c(c2)C(=O)c2cc(S(=O)(=O)Nc4ccc(C(=O)O)cc4)ccc2-3)cc1 | inactive |  |
| CCC(C(=O)OCC(=O)Nc1ccccc1-c1ccccc1)c1ccccc1 (stereo not drawn) | inactive |  |
| CC(=O)Nc1ccc(CN2CCN(Cc3ccc(F)c(F)c3)C(CCO)C2)cc1 (stereo not drawn) | inactive |  |
| COc1cc(/C=N/O)cc(Br)c1OS(=O)(=O)c1ccc(C)cc1 | 1.58 µM (active) |  |
| Cc1nn2c(c1-c1ccccc1)N=C(c1ccco1)CC2c1ccccc1 (stereo not drawn) | 22.4 µM (active) |  |
| CCC(c1nnnn1Cc1ccco1)N(CCc1ccccc1)Cc1cc2cccc(C)c2[nH]c1=O (stereo not drawn) | 7.94 µM (active) |  |

| Structure (SMILES) | Potency | activity, negative = inhibition |
| --- | --- | --- |
| COc1cc(OC)cc(C(=O)NC(=S)N2CCN(c3ccc(C(F)(F)F)cc3[N+](=O)[O-])CC2)c1 | inactive |  |
| COc1cccc(NC(=O)C(Sc2nnnn2C)c2ccccc2)c1 (stereo not drawn) | inactive |  |
| CCO[C@@H]1OC(C(N)=O)=C[C@H](c2ccc(Br)cc2)[C@H]1CCCO | inactive |  |
| CCc1ccc(NC(=O)N2CCN(c3ccccc3)CC2)cc1 | inactive |  |
| COc1ccc(OC)c(NC(=O)CN(Cc2ccc(Cl)cc2)S(C)(=O)=O)c1 | inactive |  |
| O=C(CCn1c(SCC(=O)c2ccccc2)nc2ccccc2c1=O)NCc1ccc(F)cc1 | inactive |  |
| Cc1cccc2c1N(CCOc1ccccc1)C(=O)C2=O | 0.224 µM (active) |  |
| COc1ccc(CCNC(=O)COC(=O)/C=C/c2cccs2)cc1OC | inactive |  |
| CCN(CC)S(=O)(=O)c1ccc(N2CCOCC2)c(NC(=O)C2COc3ccccc3O2)c1 (stereo not drawn) | inactive |  |
| Cc1cc(Cl)ccc1OCCCC(=O)NCc1ccccn1 | inactive |  |
| CCOC(=O)c1cc2c(=O)[nH]c(C(Cl)(Cl)Cl)nc2o1 | inactive |  |
| O=C(Nc1ccc(Cl)cc1)c1ccsn1 | inactive |  |
| COc1cccc(NC(=O)Cc2ccc(C)cc2)c1 | inactive |  |
| OC[C@H]1O[C@@H](n2cnc3c(NC4CCCC4)ncnc32)[C@H](O)[C@H]1O | inactive |  |
| CC(C)c1nccn1S(=O)(=O)c1cc([N+](=O)[O-])ccc1Cl | inactive |  |
| COCCCNC(NC(=O)c1ccc(OC)cc1)C(Cl)(Cl)Cl (stereo not drawn) | inactive |  |
| C=C(C)c1cccc(C(C)(C)NC(=O)NCCN(CC)CC)c1 | inactive |  |
| COc1cccc(CC2(CO)CCCN(CC3=Cc4cc(OC)ccc4OC3)C2)c1 (stereo not drawn) | inactive |  |
| CC(Sc1nnnn1C1CCCCC1)C(=O)O (stereo not drawn) | inactive |  |
| CC(C)(C)NC(=O)C(=O)NN=C1CCCCCCC1 | inactive |  |
| CCOC(=O)c1c(NC(=O)/C=C/c2ccco2)sc(C)c1C | inactive |  |
| CCN1C(=O)/C(=C2\SC(N3CCCCC3)=NC2=O)c2ccccc21 | 10 µM (active) |  |

| Structure (SMILES) | Potency | activity, negative = inhibition |
| --- | --- | --- |
| c1ccc(C(c2ccccc2)N2CCN(Cc3nnnn3C3CCCCC3)CC2)cc1 | 7.94 µM (active) |  |
| CCOC(=O)COc1cc(O)c2c(=O)cc(-c3ccccc3)oc2c1 | inactive |  |
| Cc1ccc(N2C(=O)C3CC3C2=O)cc1 (stereo not drawn) | inactive |  |
| O=C(Cc1cccc2ccccc12)NCCC1=CCCCC1 | inactive |  |
| OC[C@H]1O[C@@H](n2cnc3c(N[C@H]4CC5CCC4C5)ncnc32)[C@H](O)[C@@H]1O (stereo partly drawn) | inactive |  |
| CC1CCCC(NC(=O)c2cccc(N3CCCC3=O)c2)C1C (stereo not drawn) | inactive |  |
| CCCCn1nc(C(=O)OCC(=O)Nc2sccc2C(N)=O)c2ccccc2c1=O | inactive |  |
| O=C(NCc1ccccc1Cl)c1csc2c1CCCCC2 | inactive |  |
| Cc1ccc(Nc2nc(CSc3nnnn3-c3ccccc3)cc(=O)[nH]2)cc1 | 22.4 µM (active) |  |
| CC(C)(c1ccccc1)c1ccc(OCCN)cc1 | inactive |  |
| CC(=O)N1CCc2cc(S(=O)(=O)Nc3ccccc3N3CCN(C)CC3)ccc21 | inactive |  |
| CC1Cc2ccccc2N1C(=O)CSc1nnc(-c2ccc(S(=O)(=O)N3CCCCC3)cc2)o1 (stereo not drawn) | inactive |  |
| O=C1CN(C(=O)CN2C(=O)NC3(CCCCC3)C2=O)c2ccccc2N1 | 15.8 µM (active) |  |
| Cc1ccc(C(=O)N/C(=C/c2cccs2)C(=O)N2CCCCC2)cc1 | inactive |  |
| CC(Nc1ccccc1)c1cccnc1 (stereo not drawn) | inactive |  |
| O=C(Nc1cccnc1)c1ccc(Cl)cc1[N+](=O)[O-] | inactive |  |
| CSCCNCc1cn(-c2ccc(F)cc2F)nc1-c1ccccc1C | 35.5 µM (active) |  |
| O=[N+]([O-])c1ccc2c(c1)C(N1CCOCC1)/C(=C/C1(O)CCCCC1)O2 (stereo not drawn) | 10 µM (active) |  |
| COC(=O)c1sccc1NC(=O)c1csc2c1CCCC2 | 22.4 µM (active) |  |
| CCOC(=O)Cn1c(=O)oc2cc(S(=O)(=O)N(C)Cc3ccco3)ccc21 | 15 µM (active) |  |
